Screening data as filed in PubChem BioAssay.
This is a sample that favours compounds with a hit; in the whole collection about 12% have one here.
HP1b binding inh = HP1-beta chromodomain-methylated histone interaction inhibition | P83916 | AlphaScreen HP1-beta / biotin-H3K9me3 peptide binding | Potency, µM (highest dose often 114 µM), for inactives: at the highest dose activity change, negative = inhibition, actives largely listed as inhibitors | 390,000 compounds, 0.56% hits; further: potency means the concentration at half of the fitted maximal effect; nearly all actives have a fitted effect of over 70% in size
Target sequence (P83916 whole entry, looked up): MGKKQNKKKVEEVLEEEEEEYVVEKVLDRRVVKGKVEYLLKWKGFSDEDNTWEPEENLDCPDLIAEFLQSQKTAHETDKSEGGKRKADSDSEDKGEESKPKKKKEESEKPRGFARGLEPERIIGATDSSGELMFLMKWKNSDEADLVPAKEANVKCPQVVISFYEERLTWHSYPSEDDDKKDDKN
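AlphaScreen: HP1-beta (50 nM) preformed 30 min with biotin-H3(1-18)K9me3 peptide (50 nM) in PBS pH 7.4, 0.01% Tween-20. Compound added for 30 min at RT, then streptavidin donor/nickel chelate acceptor beads (10 ug/mL) for 30 min.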
JMJD2A Tudor = inhibitors of human JMJD2A Tudor domain; O75164; AlphaScreen JMJD2A-Tudor / H3K4me3 peptide binding; Potency, µM (series often up to 114 µM), without a hit: top-dose activity change, negative = inhibition, most hits filed as inhibitors; 390,000 compounds, 4.4% hits; further: potency means the concentration at half of the fitted maximal effect; on the % scale 0 is the no-effect control and ±100 the full control effect; nearly all actives have a fitted effect of over 50% in size
PI5P4K alpha inh = inhibitors of human PI5P4K alpha. P48426. PI5P4Kalpha enzyme, ADP-Glo luminescence, 60 min; stronger effect = lower value. max response, %. 330,000 compounds, 1.2% hits. AID 652105; active means max response of -50% or lower; inconclusive means between -30% and -50%; inactive means -30% or higher; further: value at the top dose of about 77 µM; on the % scale 0 is the no-effect control and ±100 the full control effect
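ADP-Glo luminescence end-point after a 60 min room-temperature kinase reaction. PI5P4Kalpha and substrate in HEPES pH 7.4 buffer with EGTA, 0.1% CHAPS and 5% DMSO; ATP at 5 microM final.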
G9a block = blocks human histone lysine methyltransferase G9a; Q96KQ7; G9a H3K9 monomethylation, AlphaScreen, 2 h; Potency, µM (top dose mostly 102 µM), inactives show at the top dose activity, negative = inhibition, most hits filed as inhibitors; 350,000 compounds, 8.8% hits; further: potency means the concentration at half of the fitted maximal effect; on the % scale 0 is the no-effect control and ±100 the full control effect; nearly all actives have a fitted effect of over 75% in size
Target sequence (Q96KQ7 913-1193 limits assumed): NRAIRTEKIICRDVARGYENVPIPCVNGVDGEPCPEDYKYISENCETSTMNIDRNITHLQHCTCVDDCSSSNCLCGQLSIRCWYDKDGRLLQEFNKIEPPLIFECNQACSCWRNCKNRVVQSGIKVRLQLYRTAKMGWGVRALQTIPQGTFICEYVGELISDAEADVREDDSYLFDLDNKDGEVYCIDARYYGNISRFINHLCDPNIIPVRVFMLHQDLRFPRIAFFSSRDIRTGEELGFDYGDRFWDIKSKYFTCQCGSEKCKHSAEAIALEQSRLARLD
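Enzyme 20 nM + cpd, 15 min RT; add b-H3K9 pep 500 nM / SAM 20 uM; 2 h RT; anti-H3K9me1 Ab 0.5 ug/mL + SA donor / anti-rabbit acceptor beads 20 ug/mL each, 10 min; AlphaScreen read.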
BAZ2B block = BAZ2B (human) inhibition. Q9UIF8. 360,000 compounds, 4.4% hits. Potency, µM (top dose mostly 114 µM), inactives show top-dose activity change, negative = inhibition, usual class: inhibitors. AlphaScreen BAZ2B-H3K14Ac peptide displacement. AID 504333; further: potency means the concentration at half of the fitted maximal effect; on the % scale 0 is the no-effect control and ±100 the full control effect; nearly all actives have a fitted effect of over 60% in size
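Compounds, titrated to a top concentration of 110 uM, were incubated 30 min at room temperature with preformed BAZ2B/acetyl-K14 H3 peptide complex (50 nM each). Proximity signal was measured by AlphaScreen after 20 min with beads.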
PLK1 PBD block = PLK1 (human) polo-box domain binding inhibition; Potency, µM, for the others: max response, negative = inhibition, hits mostly inhibitors; Plk1 PBD binding of FITC phosphopeptide, fluorescence polarization; 360,000 compounds, 2.8% hits; P53350; further: potency means the concentration at half of the fitted maximal effect; series mostly up to about 57 µM; on the % scale 0 is the no-effect control and ±100 the full control effect; nearly all actives have a fitted effect of over 65% in size
Active calls of the source: *; [ ] = dose if it differs, or a comment. Unless noted, the call rests on the fitted dose curve; in most records, active means well fitted curve in the direction sought with a large enough effect; inconclusive means small, poorly fitted or top-dose-only effect, or another doubt; inactive means no such curve, though single readings can be large; an effect the other way counts as inactive or inconclusive.

CN(C)c1ccc(C(C(=O)NC2CCCCC2)N(Cc2ccco2)C(=O)c2snc(C(N)=O)c2N)cc1 (stereo not given) was read as HP1b binding inh inconclusive, JMJD2A Tudor inconclusive, PI5P4K alpha inh -5.5, G9a block inconclusive, BAZ2B block 39.8µM* and PLK1 PBD block -10.3%.
CC(=O)Nc1ccc2c(=O)n(-c3ccccc3)sc2c1 was read as PI5P4K alpha inh -104.9* and PLK1 PBD block 2.38µM*.
For Cn1cccc1C(=O)OCC(=O)N1c2ccccc2NC(=O)C1(C)C the results were HP1b binding inh 31.6%, JMJD2A Tudor -14.3%, PI5P4K alpha inh 5.8, G9a block -2.2%, BAZ2B block -15.7% and PLK1 PBD block -2.0%.
Screening CC(C)CC(NC(=O)c1ccc(Cl)cc1)C(=O)O (stereo not given) returned HP1b binding inh 22.8%, JMJD2A Tudor -13.5%, G9a block 16.6%, BAZ2B block -2.6% and PLK1 PBD block -1.9%.
`COc1ccc(CNCc2ccccc2C(F)(F)F)cc1` gave HP1b binding inh inconclusive, JMJD2A Tudor 28.2µM*, PI5P4K alpha inh -7.8, G9a block 8.91µM*, BAZ2B block 79.4µM* and PLK1 PBD block -8.2%.
`Cc1ncc(CO)c(CNc2ccc(Oc3ccccc3)cc2)c1O` gave HP1b binding inh inconclusive, JMJD2A Tudor inconclusive, PI5P4K alpha inh -1.7, G9a block 70.8µM*, BAZ2B block inconclusive and PLK1 PBD block 6.8%.
For Cc1ccc(NS(=O)(=O)c2c(C)nc3sc(C)c(C)n3c2=O)cc1F the results were HP1b binding inh 41.2%, JMJD2A Tudor -12.1%, G9a block -8.5%[59 µM] and BAZ2B block -27.1%.
COC(=O)c1[nH]c2cc(OC)ccc2c1NC(=O)CCN1CCCCC1 was read as HP1b binding inh 28.4%, JMJD2A Tudor -6.3%, PI5P4K alpha inh 0.4, G9a block -4.0%[12.7 µM], BAZ2B block 3.2% and PLK1 PBD block -4.5%.
`O=C(CNC(=S)N(CCCN1CCOCC1)Cc1cccs1)NCc1ccc(Cl)cc1` gave HP1b binding inh 33.4%, JMJD2A Tudor -19.9%, PI5P4K alpha inh 5.3, G9a block inconclusive, BAZ2B block -15.6% and PLK1 PBD block -17.1%.
Cc1c(NC(=O)OCCNC(=O)Nc2ccccc2)sc(=S)n1C was read as HP1b binding inh -22.1%, JMJD2A Tudor -7.5%, PI5P4K alpha inh -10.4, G9a block inconclusive, BAZ2B block -3.3% and PLK1 PBD block inconclusive.
Screening C/C(=N\Nc1nc2c(s1)CCCC2)c1ccccc1 returned HP1b binding inh inconclusive, JMJD2A Tudor inconclusive, PI5P4K alpha inh -2.0, G9a block inconclusive, BAZ2B block 44.7µM* and PLK1 PBD block inconclusive.
For CCn1c(SCC(=O)Nc2cccc(NC(C)=O)c2)nnc1-c1ccco1 the results were HP1b binding inh 15.3%, JMJD2A Tudor -11.6%, PI5P4K alpha inh -11.3, G9a block 11.1%, BAZ2B block 4.7% and PLK1 PBD block -6.7%.
O=C(CCCN1C(=O)/C(=C\c2ccco2)SC1=S)Nc1ccc2ccccc2c1 was read as HP1b binding inh 3.7%, JMJD2A Tudor -27.5%, PI5P4K alpha inh -23.6, G9a block 25.1µM*, BAZ2B block inconclusive and PLK1 PBD block -14.9%.
For O=S(=O)(c1cccc(-c2n[nH]c(=S)o2)c1)N1CCOCC1 the results were HP1b binding inh -22.4%, JMJD2A Tudor inconclusive, PI5P4K alpha inh -72.8*, G9a block 14.1µM*, BAZ2B block -12.8% and PLK1 PBD block 26.7µM*.
Screening CCOC(=O)C1=C(C)NC(C)=C(C(=O)OCC)C1c1cccc([N+](=O)[O-])c1 returned PI5P4K alpha inh 26.1 and PLK1 PBD block -8.8%.
For O=C(c1cn(CCOc2ccccc2F)c2ccccc12)C1CCCCC1 the results were HP1b binding inh 53.6%, JMJD2A Tudor -10.3%, G9a block 44.7%[59 µM] and BAZ2B block 9.3%.
